# This is a sample that favours compounds with a hit; in the whole collection about 2.9% have one here.
# Mcl1 Bid PPI – Mcl-1/Bid interaction inhibition | Q07820 | TR-FRET Mcl-1/Bid-Dy647 peptide binding, 1536-well | inhibition, % at 21.7 µM | hit rate 0.97% among 220,000 | AID 1021;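 active means compounds that cut the binding signal by more than half at the single screening dose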;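 further: His-tagged Mcl-1 with europium anti-His antibody binding Bid BH3 peptide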
# Target sequence (Q07820 whole entry, looked up): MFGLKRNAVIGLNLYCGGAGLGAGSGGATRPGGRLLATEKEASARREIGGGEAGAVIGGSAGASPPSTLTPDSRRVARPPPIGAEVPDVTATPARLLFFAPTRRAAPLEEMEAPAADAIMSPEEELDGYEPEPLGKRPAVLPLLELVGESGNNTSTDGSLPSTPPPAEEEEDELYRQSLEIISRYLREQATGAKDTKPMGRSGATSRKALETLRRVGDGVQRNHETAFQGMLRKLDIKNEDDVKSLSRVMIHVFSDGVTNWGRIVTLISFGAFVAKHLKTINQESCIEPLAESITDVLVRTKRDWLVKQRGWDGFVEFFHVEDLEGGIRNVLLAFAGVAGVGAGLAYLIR
# Hck-Nef inh – inhibitors of human Hck kinase activated by Nef; P08631; Recombinant Hck-YEEI plus Nef, Z-Lyte FRET kinase assay; inhibition, % at 20 µM; hit rate 0.68% among 220,000;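 active means Hck-Nef kinase inhibition above about 50%, limit read from the data; inactive means inhibition below that limit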
# Bim-Mcl-1 – disrupts Bim peptide binding to human Mcl-1. Q07820. Bead-based flow cytometry, Bim peptide-Mcl-1 binding. inhibition, % at 10 µM. hit rate 0.1% among 190,000. AID 1009; in the data active means inhibition above about 40%
# Mcl1 Noxa PPI – Mcl-1/Noxa interaction inhibition; AID 1022; inhibition, % at 21.7 µM; TR-FRET Mcl-1/Noxa peptide binding, 2 h; hit rate 1.5% among 220,000; Q07820;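 active means compounds that cut the protein-peptide binding signal by more than 50% relative to plate controls in a single-dose test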;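 further: His-tagged Mcl-1 with rhodamine Noxa BH3 peptide and terbium anti-His antibody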
# 14-3-3 Bad PPI – disrupts binding of bovine 14-3-3 zeta to phospho-Bad peptide | inhibition, % at 21.7 µM | TR-FRET 14-3-3zeta/Dy647-pBad peptide displacement, 1 h | hit rate 0.71% among 220,000 | AID 781 | P63103;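 active means inhibition above about 70%, limit read from the data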
# Pf gamet viab – kills late stage P. falciparum gametocytes | inhibition, % at 10.9 µM | P. falciparum stage V gametocytes, ATP luminescence, 24 h | hit rate 0.065% among 150,000 | AID 743093;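 active means inhibition above the mean plus 3 SD of compounds within the control limits, set per campaign, cut at about 38% in these data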
# Numbers stand for hits; i = inactive; nt = no result shown.
SMILES,Mcl1 Bid PPI,Hck-Nef inh,Bim-Mcl-1,Mcl1 Noxa PPI,14-3-3 Bad PPI,Pf gamet viab
CCSc1ncc(Cl)c(C(=O)Nc2sc3c(c2C(=O)NCc2cccnc2)CCCC3)n1,59,i,44,i,i,nt
CCOc1ccc([C@@H]2CC=C(C(=O)O)[C@H](c3cccc(Cl)c3)N2S(=O)(=O)c2ccc(C)cc2)cc1,nt,nt,nt,nt,nt,i
Cc1cc(O)ccc1Nc1nc(-c2cccs2)cs1,i,57,i,i,i,i
O=C(NCCCN1CCOCC1)c1cccnc1,i,i,i,i,i,i
CC(=O)Nc1ccc2nc(NC(=O)c3ccco3)sc2c1,nt,nt,nt,nt,nt,i
Cc1ccc(S(=O)(=O)N[C@H](C(=O)N2CCC(C(=O)N3CCC[C@H]3C(=O)O)CC2)C(C)C)cc1,i,i,i,i,i,nt
COc1ccccc1NC(=O)CSc1nnnn1-c1ccc2c(c1)OCO2,99,i,i,i,i,i
O=C(CSc1nnc(SCc2ccccc2)s1)N/N=C/C=C/c1ccco1,i,i,i,106.4,i,nt
COc1cc(C2CC(=O)OC3=C2C(=O)CC(C)(C)C3)cc(OC)c1OC (centres undefined),i,i,i,i,i,i
O=C(c1cccc(F)c1)N1CCN(Cc2ccco2)CC1,i,i,i,i,i,i
Cc1nc(N2CCN(c3ccccc3)CC2)[nH]c(=O)c1Cc1ccccc1,i,i,i,i,91.5,i
COc1ccc(C(=O)/C=C/C(=O)N(CC(=O)NC2CCCCC2)CC2CCCO2)c(O)c1 (centres undefined),i,i,i,68.5,i,i
CCCN(Cc1cc(=O)[nH]c2ccccc12)C(=O)CC,i,i,nt,i,76,i
Nc1c(C(=O)N/N=C/c2ccc(Cl)cc2)cnn1-c1ccccc1,i,i,nt,i,i,i
Cc1ccc(C(=O)N[C@H](C(=O)OCc2cc(=O)n3c(n2)sc2ccccc23)C(C)C)cc1,i,i,i,57.5,i,nt
O=C(O)CCC(=O)N1N=C(c2ccc(Br)cc2)CC1c1cccs1 (centres undefined),i,i,i,i,82,i
CC(=O)c1sc(-c2cccc(Cl)c2)nc1C,i,i,i,i,i,i
CC(=O)Nc1cccc(OCC(=O)Nc2sccc2C(N)=O)c1,i,i,nt,51.5,i,i
Oc1cccc(C=NCc2ccccc2)c1O,i,i,i,i,i,i
COc1ccc(CNC(=O)Cn2nc(C(F)(F)F)c3c2CCC3)cc1,i,i,i,i,i,nt
CO/N=C/NC(=O)c1ccc([N+](=O)[O-])c(CS(=O)(=O)c2ccc(Cl)cc2)c1,i,i,i,65.5,i,i
COc1ccc(CN2CCN(C(=O)CC(C)C)CC2)c(OC)c1OC,i,i,i,i,73.0,nt
CCOc1ccc(-c2ccc(/C=C3/C(=N)N4C(C)=CSC4=NC3=O)o2)c([N+](=O)[O-])c1,68,i,i,66,i,i
COc1ccc2nc(NC(=O)C3CCCN(S(=O)(=O)c4cccc5nonc45)C3)sc2c1 (centres undefined),i,i,i,i,i,i
CCc1ccc(Nc2nnc(SCC(=O)Nc3sccc3C(N)=O)s2)cc1,i,i,i,52.8,i,nt
SMILES,Mcl1 Bid PPI,Hck-Nef inh,Bim-Mcl-1,Mcl1 Noxa PPI,14-3-3 Bad PPI,Pf gamet viab
O=C(CSc1ccsc1[N+](=O)[O-])N1CCN(c2ccc(Cl)cc2)CC1,i,i,i,95,i,i
O=C1c2cccc3cccc(c23)C(=O)N1c1nccs1,i,i,i,i,i,i
COc1ccc(NC(=O)NCCCN2CCN(c3ccccc3F)CC2)cc1,i,i,nt,56.0,i,i
C=CCn1c(=N)c(C(=O)OCC)cc2c(=O)n3cccc(C)c3nc21,nt,172,nt,nt,nt,nt
Cc1ccc(NC(=O)CN2CCc3ccccc3C2)cc1S(=O)(=O)N(C)C,i,i,i,i,i,i
CCCc1ncc(C(O)c2cccc(OC)c2)n1C (centres undefined),i,i,nt,i,i,i
CCCn1c(SCCN2C(=O)c3ccccc3C2=O)n[nH]c1=O,i,i,i,i,i,nt
Cc1nn(-c2ccccc2)c2sc(-c3n[nH]c(=S)o3)cc12,i,i,i,67.5,i,i
NS(=O)(=O)c1ccc(-c2ccc(/C=N/Nc3ccc(C(=O)O)cc3)o2)cc1,i,i,nt,59,i,i
CCCCCNC(=O)c1ccc2c(=O)[nH]c3c(C(=O)NCC4CCCO4)sc(=S)n3c2c1 (centres undefined),i,i,i,52,i,i
CC(=O)Nc1sc(N/N=C\c2cccc(Cl)c2)nc1-c1cccs1,i,i,i,i,i,nt
Cc1cc(C)c2nc(-c3ccccn3)cc(C(=O)Nc3ccc(S(=O)(=O)Nc4cc(C)on4)cc3)c2c1,i,i,i,i,i,nt
O=C(CN1CCOCC1)N/N=C/c1ccc(-c2cccc(Cl)c2Cl)o1,i,i,nt,i,77.4,i
CS(=O)(=O)C1=NSC2=NC(=O)/C(=C\c3ccc(-c4ccccc4)o3)C(=N)N21,i,i,i,i,i,nt
